The values that follow come from PubChem BioAssay AID602393 (Broad Institute, 2012).

The whole screen tested about 350,000 compounds, of which about 7,000 (2%) were called active. Rule as the data show it: active = activation above about 40%; inconclusive = no clear call, values can overlap the other calls; inactive = below that. The sample as a whole holds a higher share of actives than the screen did.

The assay can be described thus: raisers of Bmi1 knock-in reporter signal – mouse ES cells, Bmi1 luciferase knock-in, single point, esBAF inhibitor project, primary screen (AID 602393).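 Also: 0% = median of the plate's neutral control wells and 100% = double that signal; a rise in the Bmi1 reporter signal indicates esBAF inhibition.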 The settings on record: 24 h, at 12.5 µM, stronger effect = higher value, 100% = twice the neutral-well signal.
Regarding `O=C(OCCN1C(=O)c2ccccc2C1=O)Oc1ccccc1`, the reporter increase was -11.2% (inactive).

Take `O=c1c2ccccc2nnn1CSc1nnnn1-c1ccccc1`: the reporter increase was 57.4% (active).

Consider `C/C=C/c1ccc([C@H]2[C@@H](CO)N(C(=O)Cc3ccncc3)[C@@H]2CNC(C)=O)cc1`, for which the reporter increase was -0.088% (inactive).

Turning to `CCCNC(=O)N(C)C[C@H]1Oc2cc(C3=CCCCC3)ccc2S(=O)(=O)N([C@H](C)CO)C[C@H]1C`, the reporter increase was -6.45% (inactive).

With `Cn1c(SCc2c(F)cccc2Cl)nnc1-c1cnccn1`, the reporter increase was 59% (active).

Take `Cc1ccc(NC(=O)CCCNC(=O)c2ccc(Cl)cc2)cc1S(=O)(=O)N1CCCCC1`: the reporter increase was -3.1% (inactive).

For the compound `C[C@@H]1CN([C@H](C)CO)C(=O)CCCn2cc(nn2)CO[C@@H]1CN(C)C(=O)c1ccc2ccn(C)c2c1`, the reporter increase is -1.71% (inactive).

On to `COc1cc(-c2noc(C3CCCN(S(=O)(=O)c4cccc(Cl)c4)C3)n2)cc(OC)c1OC` (centres undefined), for which the reporter increase is 0.345% (inactive).

`CC(C)=C1SC(N2CCN(c3cccc(C)c3)CC2)=NC1=O`: the reporter increase is -1.1% (inactive).

With `C[C@H](NC(=O)C[C@@H]1C=C[C@H](NC(=O)CN2CCOCC2)[C@H](CO)O1)c1ccccc1`, the reporter increase was -6.32% (inactive).

For the compound `CCCC(=O)N1c2ccc(-c3csc(N)n3)cc2CC1C` (centres undefined), the reporter increase is 41.3% (active).

For `COc1cc2ccccc2cc1C(=O)Nc1ccccc1C`, the reporter increase is 71.4% (active).

As for `CN(Cc1ccccc1)c1nc2c(c(=O)[nH]c(=O)n2C)n1CCSc1nc2ccccc2[nH]1`, the reporter increase was 5.78% (inactive).

As to `CCN(CC)c1ccc(C(=O)OCC(=O)c2ccco2)cc1`, the reporter increase is 69.5% (active).

Turning to `O=C(NCc1ccccc1)C1CCN(C(=O)Cc2ccccc2)CC1`, the reporter increase is 1.43% (inactive).

Regarding `O=C(CNC(=O)c1cccs1)N/N=C/c1cccc(Br)c1`, the reporter increase is -3.05% (inactive).

Consider `C[C@@H]1CCCCO[C@H](CN(C)C(=O)NC2CCCCC2)[C@H](C)CN([C@@H](C)CO)C(=O)c2cc(NC(=O)Nc3ccc(F)cc3)ccc2O1`, for which the reporter increase is 3.4% (inactive).

As for `N=c1c2c3c(sc2nc2n1CCCCC2)CCCC3`, the reporter increase was 24.2% (inactive).

On to `CCCn1c(=N)n(CC(=O)c2ccc(Cl)c(Cl)c2)c2ccccc21`, for which the reporter increase was 3.54% (inactive).

For `Cc1ccc(NC(=O)c2ccc(Oc3ncccn3)cc2)cc1`, the reporter increase is 34% (inactive).

Take `O=C(c1ccco1)N1CCN(C(=O)c2cc(-c3ccccc3F)no2)CC1`: the reporter increase was 66.3% (active).

For `Cc1ccc(-c2nc3ccc(Cl)cn3c2Cc2ccccc2)cc1`, the reporter increase is 44.1% (active).

As for `O=C(NC1CCCCC1)N[C@H]1CC[C@H](CCNS(=O)(=O)c2ccc(F)cc2)O[C@H]1CO`, the reporter increase was 12.9% (inactive).

As for `Cc1ccc(S(=O)(=O)/N=C(\N)c2ccc(F)cc2)cc1`, the reporter increase is 13.3% (inactive).

Consider `Cn1c(=NC(=O)C2CC2)sc2cc(F)cc(F)c21`, for which the reporter increase was 62% (active).

Take `O=C(NCc1ccccc1)c1cccc(NC(=O)C2CCCCC2)c1`: the reporter increase is -4.78% (inactive).

Consider `CC(C)C(C)NC(=O)COc1ncnc2ccccc12` (centres undefined), for which the reporter increase was -6.72% (inactive).

Take `CN1c2ccc(C3=CCCCC3)cc2[C@H]2[C@H](CCN2S(=O)(=O)c2ccccc2)[C@@H]1CO`: the reporter increase is 3.61% (inactive).

Consider `CCN1[C@@H]2c3cccc(=O)n3C[C@H]1[C@H](CO)[C@H]2C(=O)NC1Cc2ccccc2C1`, for which the reporter increase was -2% (inactive).

For `O=C(Nc1cccc2ccccc12)c1onc2c1CCCC2`, the reporter increase is 68.2% (active).

With `COc1ccc(N2C(=O)CN=C2Nc2cccc(C)c2C)cc1OC`, the reporter increase is -1.36% (inactive).

Regarding `CN(C)CC(=O)Nc1ccc2c(c1)[C@@H]1C[C@H](CC(=O)NCC3CC3)O[C@@H](CO)[C@@H]1O2`, the reporter increase is 5.49% (inactive).

As to `CCCCSc1nc2ccccc2[nH]1`, the reporter increase was 56.3% (active).

In the case of `O=C(C[C@@H]1CC[C@H]2[C@@H](COC[C@@H](O)CN2S(=O)(=O)c2cccc(Cl)c2)O1)N1CCCCC1`, the reporter increase is -2.86% (inactive).

As to `C[C@H]1CCCCO[C@H](CN(C)C(=O)Nc2ccccc2)[C@@H](C)CN([C@@H](C)CO)C(=O)c2cc(NC(=O)Nc3ccc4c(c3)OCO4)ccc2O1`, the reporter increase was 27% (inactive).

With `CCCN(CC1CC1)C(=S)NC(=O)c1ccccc1Br`, the reporter increase was -4.35% (inactive).

For the compound `C[C@@H]1CN([C@@H](C)CO)C(=O)c2cc(-c3ccc(C#N)cc3)cnc2O[C@H]1CN(C)C(=O)CN(C)C`, the reporter increase was 0.919% (inactive).

As to `CO[C@@H]1CN(C)C(=O)c2cc(NC(=O)C3CC3)ccc2OC[C@@H](C)N(C(=O)c2ccccc2F)C[C@@H]1C`, the reporter increase is -20.7% (inactive).

For the compound `COc1ccc(N=C(C)c2sc3ccccc3c2O)cc1`, the reporter increase was 50.4% (active).

On to `O=C(COc1ccc([N+](=O)[O-])cc1Cl)Nn1cnnc1`, for which the reporter increase was -5.37% (inactive).

As for `COc1ccc(NC(=O)N(C)C[C@@H]2OCc3ccccc3-c3c(n(C)c4ccccc34)C(=O)N([C@H](C)CO)C[C@H]2C)cc1`, the reporter increase is -4.05% (inactive).

With `COc1ccccc1C(=O)N1C[C@H]2[C@@H](c3ccccc31)[C@H](CO)N2C(=O)C1CC1`, the reporter increase was -3.8% (inactive).

Turning to `CNC(=O)c1csc(-c2ccccc2)n1`, the reporter increase is 13.5% (inactive).

As for `OCCCN1c2ccccc2Nc2nnc(-c3ccccc3)cc21`, the reporter increase is 45.3% (active).

As to `COc1ccc(NC(=O)N(C)C[C@@H]2OCCCC[C@H](C)Oc3ccc(NS(=O)(=O)c4cn(C)cn4)cc3C(=O)N([C@@H](C)CO)C[C@@H]2C)cc1`, the reporter increase was 1.74% (inactive).

Take `CN(Cc1nc2ccccc2s1)C(=O)c1ccc(F)cc1`: the reporter increase was 8.62% (inactive).

For the compound `O=C(C[C@H]1CC[C@@H](NC(=O)Nc2ccc(C(F)(F)F)cc2)[C@H](CO)O1)NCc1cc(F)cc(F)c1`, the reporter increase was 2.19% (inactive).

In the case of `Cc1c(C(=O)OCC(=O)N2CCCC2=O)oc2ccccc12`, the reporter increase was 18.9% (inactive).

For the compound `Cc1nc2cc(NCc3cccs3)ccc2n1C`, the reporter increase is 35% (inactive).

`CCCC(=O)Nc1ccc2c(c1)OC[C@@H](C)N(Cc1ccccc1F)C[C@@H](C)[C@H](OC)CN(C)C2=O`: the reporter increase is -2.03% (inactive).

Turning to `CNC[C@H]1OCCCC[C@H](C)Oc2ccc(NS(C)(=O)=O)cc2C(=O)N([C@@H](C)CO)C[C@H]1C`, the reporter increase is 3.58% (inactive).

Turning to `CCCNC(=O)N1[C@H](C#N)[C@@H](c2ccccc2)[C@H]1CO`, the reporter increase was -3.13% (inactive).

Consider `O=C(NCc1cn2ccsc2n1)Nc1cccc(Cl)c1`, for which the reporter increase was 28.5% (inactive).

As to `COc1cccc(NC(=O)N(C)C[C@H]2Oc3ncc(C4=CCCCC4)cc3C(=O)N([C@H](C)CO)C[C@H]2C)c1`, the reporter increase is 6.32% (inactive).
